Reference: PubChem BioAssay (NCI)
This is part of a sample that, as a whole, favours compounds with a hit. Of some 83,000 tested, about 20% had one in any assay.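 Method: cells in 96-well plates; compound added at one concentration; 48 h incubation; percent growth measured; values under 10 scored active.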 Active and inactive are the calls of the source.

These compounds were tested on MDA-MB-468 breast (assay: NCI-60 one-dose screen, 48 h (100 = growth as untreated, 0 = no growth, -100 = all killed)). Conditions: 10 µM unless noted.

| Compound | growth |
| --- | --- |
| COc1ccc(-c2nc(Cl)c3c(C)nn(-c4ccc(F)cc4)c3n2)cc1 | 105% (inactive) |
| C=C(C)[C@@H]1CC[C@]2(C(=O)N3CCN(C)CC3)CC[C@]3(C)[C@H](CC[C@@H]4[C@@]5(C)C/C(=C/c6ccncc6)[C@H](O)C(C)(C)[C@@H]5CC[C@]43C)[C@@H]12 | -25.5% [100 µM] (active) |
| FC(F)(F)c1ccc2c(c1)n1cnnc1c1nncn21 | 105% (inactive) |
| CCCCCCN(CCCCCC)C(=N)c1ccnc2ccccc12 | 12.5% (inactive) |
| O=C(Nc1cc(Cl)cc(Cl)c1)Nc1nc2ccc([N+](=O)[O-])cc2s1 | -24.1% (active) |
| COc1cc(-c2nn(-c3cccc(NC(=O)CN4CCOCC4)c3)cc2-c2cccnc2)ccc1Cl | 74.9% (inactive) |
| O=C(/C=C1\C(=O)N(Cc2ccccc2)c2ccccc21)c1ccc(OCCN2CCCCC2)cc1 | 19.6% (inactive) |
| C/C(=N\NC(=O)c1ccncc1)c1ccc(N)cc1 | 97.1% (inactive) |
| CC(C)(Cl)CCC1=C(Cl)C(=O)c2ccccc2C1=O | -43.5% (active) |
| N#CC(C#N)=C1NC(c2ccccc2)=C(c2ccccc2)C(c2ccccc2Cl)=C1C#N | 129% (inactive) |
| N=c1sc(Cc2ccc(Cl)cc2)cn1CC(=O)c1ccc(F)cc1 | 84.7% (inactive) |
| C#CCOc1cccc(Nc2c(Cl)c(CCl)nc3ccc(Oc4ccccc4)cc23)c1 | 24.7% (inactive) |
| CCC1C[N+]2=C(c3cc(OC)c(OC)cc3CC2)c2c1cc1n2CCc2cc(OC)c(OC)cc2-1 (stereo not given) | 1.92% (active) |
| O=C1c2ccccc2C(=O)c2sc(Nc3cccc(Cl)c3)nc21 | 13.2% (inactive) |
| O=C(CCC(=O)N1CCOCC1)OCCCCCCSc1ccc([N+](=O)[O-])c2nonc12 | -43.1% (active) |
| COc1ccc2nc(NCCCNCCO)c3sc4ccc(F)cc4c(=O)c3c2c1 | -31.6% (active) |
| FC(F)(F)c1ccc(-c2cnc(-n3cc(COCCN4CCCCC4)nn3)nc2NC2CCCCCC2)cc1 | 16.1% (inactive) |
| CC(O)CN1CCCCC1 (stereo not given) | 104% (inactive) |
| CCSc1nc2c([nH]1)c(=O)n(C)c(=S)n2C | 109% (inactive) |
| Cc1cc(=O)[nH]c(N/N=C/c2ccccc2O)n1 | 58.1% (inactive) |

| Compound | growth |
| --- | --- |
| CCNC(=S)N(Cc1ccccc1)Cc1ccccc1 | 95.4% (inactive) |
| CCCCC[n+]1ccc(SCC(=O)N(C)c2ccc(Oc3ccccc3)cc2)c2ccccc21 | 38.9% (inactive) |
| N=C(c1ccccc1)N(Cc1ccccc1)Cc1ccccc1 | 98.2% (inactive) |
| Cn1cccc1/C=C1/SC(=S)N(CCc2ccc(O)cc2)C1=O | 10.3% (inactive) |
| O=C(O)COc1c(Cl)cc([N+](=O)[O-])cc1Cl | 99.4% (inactive) |
| CCOC(=O)c1c(C)nc2c(c1N)/C(=C/c1cccs1)C(=O)N2Cc1ccccc1 | 47.6% (inactive) |
| CS(=O)(=O)c1ccc(C(=O)N/N=C/c2ccccc2O)cc1 | 64.7% (inactive) |
| O=C(Nc1cccc(Oc2nnc(Cl)c3ccccc23)c1)Nc1ccc(Cl)c(C(F)(F)F)c1 | -44.8% (active) |
| CC1(C)CC[C@]23CC[C@]4(C)[C@H](CC[C@@H]5[C@@]6(C)CCCNC(C)(C)[C@@H]6CC[C@]54C)[C@H]2[C@H]1OC3 | -50.5% (active) |
| C=CC(=O)N1CC2(CC(n3nc(-c4ccc(Oc5ccccc5)cc4)c4c(N)ncnc43)C2)C1 | -8.12% (active) |
| CC(=O)[C@@]12O[C@](C)(c3ccccc3)O[C@@H]1CC1C3CCC4=CC(=O)CC[C@]4(C)C3CC[C@@]12C (stereo not given in full) | 32.8% (inactive) |
| O=C1/C(=C/c2ccc(-c3ccc(Br)cc3)o2)SC(=S)N1CCc1ccc(O)cc1 | 90.2% (inactive) |
| CC1(C)CC[C@]23CC[C@]4(C)[C@H](CC[C@@H]5[C@@]6(C)C/C(=C/c7cccnc7)C(=O)C(C)(C)[C@@H]6CC[C@]54C)[C@H]2[C@H]1OC3=O | 56.9% [100 µM] (inactive) |
| O=C(CCl)Nc1ccc2c(c1)C(=O)c1ccccc1C2=O | -19.1% (active) |
| Cc1nc2c(c(=O)[nH]1)C(c1ccccc1)c1ccc3ccccc3c1O2 (stereo not given) | 22.9% (inactive) |
| C/C=C(/C)n1cnc2c(Nc3ccccn3)nc(Cl)nc21 | 93% (inactive) |
| COc1cccc(CC(C)=C(c2ccc(OCCCN(C)C)cc2)c2ccc(OCCCN(C)C)cc2)c1 | -83.4% (active) |
| CN[C@@H]1C(OC2[C@H](O[C@H]3[C@H](O)[C@@H](O)[C@H](N=C(N)N)[C@@H](O)[C@@H]3N=C(N)N)OC(C)[C@]2(O)CO)OC(CO)C(O)C1O (stereo not given in full) | 108% (inactive) |
| COC(=O)c1[nH]nc2c1C1(C(=O)N(C)c3ccccc31)C(C#N)=C(N)O2 (stereo not given) | 97.5% (inactive) |
| FC(F)(F)c1[nH]ncc1-c1nc2ccc3[nH]ncc3c2c2c1CCCC2 | 19.7% (inactive) |
